The source of these data is PubChem BioAssay (EPA / NIEHS).

Records with an inconclusive call do not appear. Active and inactive are the calls of the source. How the source made its calls: active means hit-call score of the fitted dose curve at least 0.9, where 1 is the maximum; inconclusive means response in the unintended direction; inactive means score below 0.9.

Sequence of Estrogen receptor (Homo sapiens) (P03372 whole entry, looked up): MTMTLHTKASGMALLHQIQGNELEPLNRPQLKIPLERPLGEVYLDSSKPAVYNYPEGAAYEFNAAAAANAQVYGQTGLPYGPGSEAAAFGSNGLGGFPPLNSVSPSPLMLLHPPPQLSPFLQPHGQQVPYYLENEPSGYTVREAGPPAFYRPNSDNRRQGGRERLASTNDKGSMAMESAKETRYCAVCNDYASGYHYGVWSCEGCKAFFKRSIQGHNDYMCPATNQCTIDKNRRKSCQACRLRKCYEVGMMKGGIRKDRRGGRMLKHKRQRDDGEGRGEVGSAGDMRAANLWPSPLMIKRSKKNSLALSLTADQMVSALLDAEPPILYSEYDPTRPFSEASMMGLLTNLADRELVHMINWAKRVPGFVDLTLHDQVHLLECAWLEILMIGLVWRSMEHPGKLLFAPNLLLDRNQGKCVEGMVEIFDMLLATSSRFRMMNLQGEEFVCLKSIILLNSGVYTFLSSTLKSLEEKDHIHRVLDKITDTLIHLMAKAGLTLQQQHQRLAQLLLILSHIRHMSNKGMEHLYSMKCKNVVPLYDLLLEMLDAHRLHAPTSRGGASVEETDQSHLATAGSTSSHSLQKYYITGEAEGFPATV

The experiment deals with Estrogen receptor (Homo sapiens) (UniProt P03372). As to the kind of experiment: NVS_NR_hER: NovaScreen (NVS) Nuclear Receptor Binding Assay for human Estrogen Receptor (ER) (AID 2283348). On the procedure:
NVS_NR_hER is a biochemical, single-readout assay that uses extracted gene-proteins from MCF7 in a cell-free assay. Measurements were taken 18 hours after chemical dosing in a 96-well plate.NVS_NR_hER is one of one assay component(s) measured or calculated from the NVS_NR_hER assay. It is designed to make measurements of radioligand binding, a form of binding reporter, as detected with scintillation counting signals by Lysate-based radiodetection technology.Data from the assay component NVS_NR_hER was analyzed into 1 assay endpoint. This assay endpoint, NVS_NR_hER, was analyzed in the positive analysis fitting direction relative to DMSO as the negative control and baseline of activity. Using a type of binding reporter, loss-of-signal activity can be used to understand changes in the binding as they relate to the gene ESR1. Furthermore, this assay endpoint can be referred to as a primary readout, because the performed assay has only produced 1 assay endpoint. To generalize the intended target to other relatable targets, this assay endpoint is annotated to the nuclear receptor intended target family, where the subfamily is steroidal.
Binding assays used specific radioligands (tritiated, iodinated) with non-radioactive competitive displacement ligands in agonist or antagonist protocols (as indicated) and various reference compounds and inhibitors to titrate specific binding to receptors and transporters. Most enzyme assays (CYPs, kinases, phosphatases, proteases, HDACs) used recombinant protein and specific substrates (fluorescence mostly, some colorimetric and radioactive) and inhibitors, followed by a biochemical separation of substrate and product. All assays for the biochemical HTS were initially run in duplicate at a single concentration (10 uM for CYP450 assays and 25 uM for all others). […] Each assay was run with positive and negative controls, and concurrent controls on every plate. The follow-up (secondary) screen tested active chemical-pairs in concentration series, as well as a few additional assays not tested in the primary screen, some selected negative inactives, and several cases re-run in the concentration series for confirmatory purposes.
For `CC(C)C1CCC(Cc2ccc(Cl)cc2)C1(O)Cn1cncn1` (stereo not given), the outcome was inactive.
Consider `CCC[CH2][Sn]([CH2]CCC)([CH2]CCC)[O]C(=O)c1ccccc1`, for which the AC50 is 2.94 µM (active).
Turning to `COC(=O)c1sccc1S(=O)(=O)NC(=O)Nc1nc(C)nc(OC)n1`, the outcome was inactive.
For the molecule `CC(=O)[O][Hg][c]1ccccc1`, the molecule was called inactive.
On the same count and under the same terms, as for `CC(C)(C)c1cc(O)ccc1O`, the entry is “inactive”; as for `O=C(CCl)CCl`, “inactive”; as for `CCOP(=S)(OCC)SCSP(=S)(OCC)OCC`, “inactive”.
For the molecule `CC1(C)CCC(Cc2ccc(Cl)cc2)C1(O)Cn1cncn1` (stereo not given), the molecule was called inactive.
On the same count and under the same terms, then `C=C(C)C(=O)[O][Sn]([CH2]CCC)([CH2]CCC)[CH2]CCC`, with “inactive”; and `ClC1=C(Cl)[C@]2(Cl)[C@H]3[C@H]([C@H]4C=C[C@H]3C4)[C@@]1(Cl)C2(Cl)Cl`, with “inactive”; and `O=C1CCCN1`, with “inactive”.
Turning to `O=C(Cc1ccccc1)c1ccccc1`, the molecule was called inactive.
Regarding `CC(C)(c1ccc(OCC2CO2)cc1)c1ccc(OCC2CO2)cc1` (stereo not given), the AC50 is 14.2 µM (active).
`NNC(=S)NN`: the result was inactive.
As for `COP(=S)(OC)Oc1cc(Cl)c(Br)cc1Cl`, the outcome was inactive.
Take `CCC(C)(C)c1ccc(O)c(C(C)(C)CC)c1`: the molecule was called inactive.
Take `O=C(OC1CCCCC1)c1ccccc1C(=O)OC1CCCCC1`: the result was inactive.
Take `Clc1ccc(C2(Cn3cncn3)CC(Br)CO2)c(Cl)c1` (stereo not given): the outcome was inactive.
For `C[C@H]1CCCC(=O)CCC/C=C/c2cc(O)cc(O)c2C(=O)O1`, the AC50 is 0.00245 µM (active).
Regarding `BrCCBr`, the call was inactive.
Turning to `C=CC(=O)OCCCCCC(C)C`, the outcome was inactive.
Still for that read-out and setting: then `CC(C)(OO)c1ccccc1`, with “inactive”.
Still for that read-out and setting: as for `CC(C)c1ccc(CO)cc1`, the entry is “inactive”; as for `CCOC(=O)/C=C(C)/C=C/C[C@@H](C)CCCC(C)C`, “inactive”; as for `CC(C)(c1ccccc1)c1ccc(O)c(C(C)(C)c2ccccc2)c1`, “inactive”.
On the same count and under the same terms, then `CCC1(c2ccc(N)cc2)CCC(=O)NC1=O` (stereo not given), with “inactive”.
Take `COP(=S)(OC)Oc1ccc(Sc2ccc(OP(=S)(OC)OC)cc2)cc1`: the AC50 is 1.73 µM (active).
As for `Fc1ccc(C2(Cn3cncn3)OC2c2ccccc2Cl)cc1` (stereo not given), the molecule was called inactive.
As to `COP(=O)(OC)O/C(=C\Cl)c1cc(Cl)c(Cl)cc1Cl`, the call was inactive.
Take `O=C(Nc1ccc2[nH]ccc2c1)c1cc2cc(F)ccc2n1Cc1cccc(F)c1`: the molecule was classed as inactive.

A word on the AC50: it is the concentration giving half of the maximal activity seen.
